Screening results: PubChem, National Center for Advancing Translational Sciences (NCATS)
D1 PAM: potentiators of human D1 dopamine receptor | P21728 | HEK293 TREx D1 cells, calcium flux, dopamine EC20 potentiation | potentiation, % at 10 µM | hit rate 0.036% among 360,000 | AID 504651; in the data active means potentiation above about 30%; further: 0% is about no effect
TRHR PAM: TRH receptor (human) allosteric enhancement. P34981. TRHR cells, fluo-8 calcium fluorescence, EC20 TRH enhancement. enhancement, % at 2 µM. hit rate 0.66% among 360,000. AID 493056; in the data active means enhancement above about 30%; further: 0% is about no effect
Target sequence (P34981 whole entry, looked up): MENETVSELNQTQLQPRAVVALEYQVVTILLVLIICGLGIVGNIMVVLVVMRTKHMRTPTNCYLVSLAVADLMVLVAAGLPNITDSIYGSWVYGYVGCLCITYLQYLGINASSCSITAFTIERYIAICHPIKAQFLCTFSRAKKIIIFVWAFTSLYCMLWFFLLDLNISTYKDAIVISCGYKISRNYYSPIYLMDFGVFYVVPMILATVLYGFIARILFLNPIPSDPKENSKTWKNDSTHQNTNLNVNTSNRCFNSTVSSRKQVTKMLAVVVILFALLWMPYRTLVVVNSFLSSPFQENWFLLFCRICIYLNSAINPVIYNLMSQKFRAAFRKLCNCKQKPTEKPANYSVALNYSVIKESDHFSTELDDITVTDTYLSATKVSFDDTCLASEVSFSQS
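TRHR-expressing cells loaded with fluo-8 calcium dye were read kinetically (ex 480/em 530) during compound addition, then stimulated with an EC20 of TRH (10 nM final). Enhancement of the Gq-mediated intracellular calcium response was scored.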
D1 antag: antagonists of human D1 dopamine receptor. HEK293 TREx D1 cells, calcium flux, dopamine EC80; active compounds read low. AID 504652. activity change, negative = inhibition, % at 10 µM. P21728. hit rate 3.2% among 360,000; in the data active means activity change below about -30%; further: on the % scale 0 is the no-effect control and ±100 the full control effect
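Kinetic fluorescence of a calcium dye serves as the read-out. D1-expressing Hek293 Trex cells, induced overnight at 30 C, are exposed to compound for 180 s before an EC80 dopamine addition, then read 180 s further.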
D1 ag: human D1 receptor agonism. P21728. HEK293 T-REx D1 cells, calcium flux, agonist mode. activation, % at 2 µM. hit rate 1% among 360,000. AID 504660; further: 0% is about no effect
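Inducible HEK293 T-REx D1 cells, force-coupled to calcium signalling, were plated at 4000 cells/well with tetracycline and held overnight at 30 C. After no-wash calcium dye loading, compound-evoked calcium rise over 180 s flagged agonists.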
TRHR ag: activates the human TRH receptor | P34981 | hit rate 0.18% among 360,000 | TRHR cells, calcium flux fluo-8, FDSS agonist mode | activation, % at 2 µM; further: 0% is about no effect
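In this calcium-flux screen, cells bearing human TRHR are dye-loaded with fluo-8, baselined for 10 cycles, then exposed to library compounds; positive kinetic calcium responses during the agonist phase mark hits, with TRH as control.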
Starred values were filed as active, the others as inactive; . = no result given; ! = not confirmed by another sample. A selection: hits, their analogues and other compounds. The true share with any hit is near 4.6%. Unless noted, no stated cut-off is given here; in the data, active means activation above about 30%; inactive means the rest.

SMILES	D1 PAM	TRHR PAM	D1 antag	D1 ag	TRHR ag
O=S(=O)(NCC(c1ccco1)N1CCOCC1)c1ccc(F)cc1 (stereo unspecified)	-1	2	.	0	0
CC(C)(C)c1cc(C(=O)NCc2ccccc2)ccn1	6	-4	-32*	7	0
Cc1ccc(NC(=O)C2CSC3(C)CCC(=O)N23)cc1S(=O)(=O)N1CCOCC1 (stereo unspecified)	.	9	2	7	0
COc1ccc(NC(=O)c2ccc(NC(=O)COC(=O)CC(NC(=O)c3ccccc3Cl)c3ccccc3)cc2)cc1 (stereo unspecified)	3	0	-4	2	0
CCOc1ccc(/C(O)=C2/C(=O)C(=O)N(CCCN3CCOCC3)C2c2ccc(F)cc2)cc1C (stereo unspecified)	-5	2	-13	2	0
O=C(Nc1nc(-c2ccc(F)cc2)cs1)C1CCN(C(=O)c2ccc(F)cc2)CC1	-5	-5	-40*	10	0
Cc1ccc2c(c1)N(C(=O)CCC(=O)NCCCN1CCN(C)CC1)CCO2	-9	5	-2	1	1
COC(=O)c1ccc(C(=S)NCC2(N(C)C)CCCCC2)cc1	-4	-8	-30*	77*	8
Cc1ccn(S(=O)(=O)c2ccc(N3CCCC3=O)cc2)n1	-7	-1	-4	1	0
CCC(=O)NC(=S)Nc1ccccc1OC	-5	2	-9	1	0
CCOC(=O)c1c(C)[nH]c(C)c1S(=O)(=O)NCCN1CCN(c2ccccc2F)CC1	-20	-4	-79*	2	0
CCCN(CCC)c1nc(-c2ccccc2F)nc2ccccc12	0	-2	3	39*	0
CCCCc1nn2c(=O)cc(COC(=O)c3cccs3)nc2s1	-6	8	-4	1	1
N#C/C(=C\c1ccc[nH]1)S(=O)(=O)c1ccccc1	-2	-1	-32*	20	2
CC(=O)Nc1ccc(NC(=O)COC(=O)/C(=C/c2ccccc2)n2nnnc2C)cc1	-15	4	7	2	1
CCCCCCN(C(=O)CCCCCN1C(=O)NC(c2ccc(C(C)(C)C)cc2)C(C(=O)OCc2ccccc2)=C1C)C(C(=O)NCCCC)c1ccc(OCC(=O)OC)c(C(=O)OC)c1 (stereo unspecified)	-5	-5	-13	17	3
O=C(CCNC(=O)c1ccco1)Nc1ccccc1OC(F)F	.	-7	3	3	1
COc1cc(CNc2ccc3[nH]c(=O)[nH]c3c2)cc(Cl)c1OCc1ccccc1F	-1	0	-14	-1	0
Cc1csc(NC(=O)c2ccoc2C)n1	0	0	25	-3	0
COC(=O)c1ccc(C(=O)OC)c(NC(=O)CN(C)Cc2cccc(Cl)c2Cl)c1	9	19	1	10	0
COc1ccccc1NC(=O)OCC#CCOC(=O)Nc1ccccc1OC	-4	2	-58*	23	-1
CCOc1ccc(C(C(=O)NC2CCCC2)N(CCCO)C(=O)c2ccc(-c3ccccc3)[nH]2)cc1 (stereo unspecified)	3	-7	-30*	1	-1
Cc1ccc(C(C)n2cc(C(=O)NCc3ccccn3)nn2)cc1 (stereo unspecified)	-6	0	15	33*	4
C=CCn1c(CCc2ccccc2)nnc1SCC(N)=O	-6	32*	-3	1	0
CN(C)c1ccc(N=Cc2nc(-c3ccccc3)oc2OC(=O)c2cccc(Cl)c2)cc1	-1	-2	-32*	27	7
SMILES	D1 PAM	TRHR PAM	D1 antag	D1 ag	TRHR ag
C=C(C)CN(CC)C(=O)COc1ccc(S(=O)(=O)Nc2ccc(OC)cc2)cc1	-7	-19	-28	52*	4
CCc1ccc(N2C(=O)CN(Cc3ccc(OC)c(OC)c3)C2=S)cc1	0	4	-83*	2	0
CCOCC(=O)Nc1cc(C(=O)OC)ccc1C(=O)OC	-10	0	-19	0	-1
Cc1ccc(OCc2nc(-c3ccc(C(=O)N4CCN(c5cccc(C(F)(F)F)c5)CC4)cc3)oc2C)cc1	-4	-5	17	7	1
Cc1cccc(NC(=O)C(=O)NCC(c2ccc3c(c2)OCO3)N2CCOCC2)c1C (stereo unspecified)	-1	2	-5	-1	0
O=C(NCC(O)c1ccccc1)c1ccc(Cl)c(S(=O)(=O)N2CCCC2)c1 (stereo unspecified)	-9	-4	-31*	14	0
Cc1ccc(C2CC(c3cccs3)=NN2S(=O)(=O)c2ccc(C)cc2)cc1 (stereo unspecified)	-1	1	-33*	7	2
CS(=O)(=O)N(CC(=O)N1CCN(c2ccc(F)cc2)CC1)c1cccc(Cl)c1	-6	11	-26	8	-1
O=C(c1ccc2c(c1)[nH]c(=S)n1c3ccccc3nc21)N1CCN(c2cccc(Cl)c2)CC1	-10	-1	12	3	0
Cc1nn(CCCC(=O)NCCc2ccccc2)c(=O)c2nn(-c3ccccc3)c(C)c12	0	-10	-36*	0	0
COc1ccc(CNC(=O)c2cnc3sc(N4CCCCCC4)nn3c2=O)cc1	5	3	-7	-1	0
Cc1ccccc1-c1ccnc2[nH]n(-c3ccccc3)c(=O)c12	14	4	-37*!	4	0
Cc1nn(S(=O)(=O)c2ccc(C(C)C)cc2)c(C)c1S(=O)(=O)N1CCCCCC1	0	23	1	2	0
COc1ccccc1N1CCN(c2ncnc3c2cnn3C)CC1	1	9	11	-1	0
O=C(CNC(=O)C1COc2ccccc2O1)N/N=C\c1cccc(O)c1 (stereo unspecified)	-9	-2	-5	0	0
O=C(Cn1c(=O)c2cccn2c2ccc(F)cc21)N1CCN(c2ccccc2)CC1	-2	-1	2	-1	0
CC/C(=N/N=C(\CC)c1ccccc1)c1ccccc1	-2	8	-46*	0	0
COc1ccc(COC(=O)c2c(C)nn(-c3ccccc3)c2Cl)cc1	-7	-9	-37*	25	1
CCN(CC)CC(=O)N1c2ccccc2Sc2ccccc21	1	2	-26	7	0
CCC(C(=O)Nc1ccc(S(=O)(=O)N(C)C2CCN(C)CC2)cc1)c1ccccc1 (stereo unspecified)	-9	4	-14	30*	3
COc1ccc(NC(=O)C2CCN(S(=O)(=O)c3c(C)noc3/C=C/N(C)C)CC2)cc1	-2	-5	-34*	1	0
Cc1[nH]c2ccc(F)cc2c1CCN(Cc1ccco1)C(=S)NC(C)(C)C	-3	-4	-43*	17	1
COc1ccc(S(=O)(=O)c2nnn(-c3ccccc3F)c2C)cc1	-4	-4	-8	10	0
CCN1C/C(=C/c2ccc(N3CCOCC3)cc2)C(=O)/C(=C/c2ccc(N3CCOCC3)cc2)C1	-6	4	5	88*	28
Cc1cc(C)c(NC(=O)CN(C)C(C)C(=O)N2CCc3ccccc32)c(C)c1 (stereo unspecified)	-2	32*	7	1	-1
Cc1ccc(NC(=O)COC(=O)Cc2ccsc2)c(C)c1	-3	17	-34*	0	-2
CC1=C(C(=O)Nc2ccccc2)C(c2ccncc2)n2nc(SCc3ccccc3F)nc2N1 (stereo unspecified)	-1	11	-3	2	0
Cc1ccc(NC(=O)c2c(C)oc3ccc(O)c(CN4CCCC4)c23)c(C)c1	0	-4	4	1	-1
CCn1ncc(S(=O)(=O)N2CCN(c3cccc(OC)c3)CC2)c1C	-5	25	-35*	4	0
